From PubChem BioAssay (NCI)
About 79,000 compounds went through this panel and 15% of them were active in at least one assay; those are over-represented in the sample as a whole. Calls of active or inactive are those of the source. Rule as the data show it: active = growth inhibition above about 70%; inactive = the rest.

Test: NCI Yeast Anticancer Drug Screen. Data for the mec2-1 strain (AID 157)
Conditions: S. cerevisiae mec2-1 strain, at 50.0 µM, hits give high values
Summary of the method: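 Strain: mec2-1 (DNA repair/cell cycle alteration). Compound exposure, then growth measured; inhibition expressed relative to vehicle.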

Row | SMILES | growth inhibition
1 | c1cnc(NC(Nc2ncccn2)c2ccco2)nc1 | -8.9% (inactive)
2 | O=C(NCCNC(=O)c1cccc([N+](=O)[O-])c1O)c1cccc([N+](=O)[O-])c1O | 6.8% (inactive)
3 | C[N+](C)(C)CC(=O)N/N=C(/C=C/c1ccccc1)CC1OC(=O)c2ccccc21 (stereo not given) | -11.4% (inactive)
4 | C/C=C(/c1ccccc1)c1ccc(N(C)C)cc1 | 0.85% (inactive)
5 | O=C(O)c1c[nH]c2cc(O)ccc2c1=O | 3.3% (inactive)
6 | O=C1CC(N2CCOCC2)c2ccccc21 (stereo not given) | 11.1% (inactive)
7 | CCn1cnc2c(=O)n(C)c(=O)n(C)c21 | -17.9% (inactive)
8 | O=C(OC(=O)c1cccc(Br)c1)c1cccc(Br)c1 | -10.5% (inactive)
9 | N#CC12CCC(O)C(CC1)C2=O (stereo not given) | 0.85% (inactive)
10 | Cc1ccc2ccccc2[n+]1CC(=O)c1ccc2c(c1)OCO2 | -23.2% (inactive)
11 | CC(=O)Nc1ccc(Cc2[nH]c(=O)[nH]c(=O)c2Br)cc1 | -30.9% (inactive)
12 | O=C(c1ccccc1Cl)c1ccc2ccccc2c1C(=O)O | -0.55% (inactive)
13 | O=C1CC2CC1C1C(=O)OC(=O)C21 (stereo not given) | 5.95% (inactive)
14 | CCC(CC)C(=O)OC1CCCCC1C(C)C (stereo not given) | -3.5% (inactive)
15 | O=[N+]([O-])C1C2CCC(C2)C1c1ccccc1 (stereo not given) | -3.75% (inactive)
16 | CCC1=NS(=O)(=O)c2c(ncn2C)N1 | 8.55% (inactive)
17 | O=C(O)C/C(=C\c1ccccc1)C(=O)O | -25.9% (inactive)
18 | CC(C)(C)c1ccc(Oc2nc(Oc3ccc(C(C)(C)C)cc3)nc(Oc3ccc(C(C)(C)C)cc3)n2)cc1 | 10.8% (inactive)
19 | S=c1[nH]nc(SCc2ccc(Cl)cc2Cl)c2[nH]cnc12 | 1.4% (inactive)
20 | Cc1ccc(OS(=O)(=O)c2ccccc2)cc1 | 20.4% (inactive)

Row | SMILES | growth inhibition
21 | O=C(/C=C/c1ccccc1)/C=N/N1C(=S)N(c2ccccc2)C(=Nc2ccccc2)C1=Nc1ccccc1 | -15.8% (inactive)
22 | Cn1c(=O)c2[nH]c(CC3=CCCCC3)nc2n(C)c1=O | 13.1% (inactive)
23 | [O-]c1c[n+](CCCC[n+]2cc([O-])on2)no1 | -32.8% (inactive)
24 | CCOP(=O)(OCC)/C(C#N)=C/c1ccc2ccccc2c1 | -5.05% (inactive)
25 | C=C(Cl)C(Cl)(CBr)CCC(Cl)C(C)C (stereo not given) | 15.5% (inactive)
26 | CCCNC(=O)Nc1ccc(OCC)cc1 | -11.3% (inactive)
27 | Nc1nc(-c2ccccc2)[nH]c(=O)n1 | -0.45% (inactive)
28 | O=[N+]([O-])c1ccc2c(c1)/C(=N/O)CCC2 | -0.55% (inactive)
29 | CNC(=O)OCc1c(COC(=O)NC)c2n(c1C)CCS2(=O)=O | -18.3% (inactive)
30 | Cc1nn(C(=O)c2ccc(Cl)cc2)c2c1C(c1ccccc1O)SC(N)=N2 (stereo not given) | -47.1% (inactive)
31 | CC(C)CCC[C@@H](C)[C@H]1CC[C@H]2[C@@H]3CC=C4C[C@@H]([n+]5ccccc5)CC[C@]4(C)[C@H]3CC[C@]12C | -9.8% (inactive)
32 | Cc1ccc2nc(-c3ccc(CSC(=N)N)cc3)oc(=O)c2c1 | 43.5% (inactive)
33 | CC1=CCC(CC(=O)O)C1(C)C (stereo not given) | 2.05% (inactive)
34 | CCCCc1c2c(nc3c1CCC/C3=C\c1ccccc1)C(=O)CCC2 | 9.1% (inactive)
35 | O=CC1OC(c2ccccc2)OC1C1OC(c2ccccc2)OC1C=O (stereo not given) | 13.7% (inactive)
36 | CCC1(CC)C(=O)OC(=O)C1(CC)CC | 6.7% (inactive)
37 | C=CC(=NC(C)C)N(C)c1ccccc1 | 13.9% (inactive)
38 | ClC1=CC(Cl)=C2N=C(N3CCCC3)N=C3N=C(N4CCCC4)N=C1N32 | -5.45% (inactive)
39 | COC(=O)/C(=N\NC(N)=O)C(C#N)c1ccccc1 (stereo not given) | -1.85% (inactive)
40 | FC(F)/C=C\c1ccccc1 | -4.55% (inactive)

Test: NCI Yeast Anticancer Drug Screen. Data for the sgs1 mgt1 strain (AID 161);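 also: 0% = growth of cultures given vehicle only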
Conditions: S. cerevisiae sgs1 mgt1 strain, at 50.0 µM, hits give high values
Summary of the method: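 Read-out: growth inhibition vs vehicle controls. Cells: mutant yeast strain deficient in DNA damage repair.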

Row | SMILES | growth inhibition
41 | c1cnc(NC(Nc2ncccn2)c2ccco2)nc1 | -5.55% (inactive)
42 | O=C(NCCNC(=O)c1cccc([N+](=O)[O-])c1O)c1cccc([N+](=O)[O-])c1O | -2.85% (inactive)
43 | C[N+](C)(C)CC(=O)N/N=C(/C=C/c1ccccc1)CC1OC(=O)c2ccccc21 (stereo not given) | -3.5% (inactive)
44 | C/C=C(/c1ccccc1)c1ccc(N(C)C)cc1 | -10.1% (inactive)
45 | O=C(O)c1c[nH]c2cc(O)ccc2c1=O | -4.75% (inactive)
46 | O=C1CC(N2CCOCC2)c2ccccc21 (stereo not given) | 12.6% (inactive)
47 | CCn1cnc2c(=O)n(C)c(=O)n(C)c21 | 4% (inactive)
48 | O=C(OC(=O)c1cccc(Br)c1)c1cccc(Br)c1 | 26% (inactive)
49 | N#CC12CCC(O)C(CC1)C2=O (stereo not given) | 10.1% (inactive)
50 | Cc1ccc2ccccc2[n+]1CC(=O)c1ccc2c(c1)OCO2 | -0.6% (inactive)
51 | CC(=O)Nc1ccc(Cc2[nH]c(=O)[nH]c(=O)c2Br)cc1 | -19.6% (inactive)
52 | O=C(c1ccccc1Cl)c1ccc2ccccc2c1C(=O)O | -0.6% (inactive)
53 | O=C1CC2CC1C1C(=O)OC(=O)C21 (stereo not given) | -6.7% (inactive)
54 | CCC(CC)C(=O)OC1CCCCC1C(C)C (stereo not given) | -0.2% (inactive)
55 | O=[N+]([O-])C1C2CCC(C2)C1c1ccccc1 (stereo not given) | -0.55% (inactive)
56 | CCC1=NS(=O)(=O)c2c(ncn2C)N1 | -5.6% (inactive)
57 | O=C(O)C/C(=C\c1ccccc1)C(=O)O | -17.4% (inactive)
58 | CC(C)(C)c1ccc(Oc2nc(Oc3ccc(C(C)(C)C)cc3)nc(Oc3ccc(C(C)(C)C)cc3)n2)cc1 | 10.6% (inactive)
59 | S=c1[nH]nc(SCc2ccc(Cl)cc2Cl)c2[nH]cnc12 | 11.4% (inactive)
60 | Cc1ccc(OS(=O)(=O)c2ccccc2)cc1 | 49.1% (inactive)

Row | SMILES | growth inhibition
61 | O=C(/C=C/c1ccccc1)/C=N/N1C(=S)N(c2ccccc2)C(=Nc2ccccc2)C1=Nc1ccccc1 | -12.9% (inactive)
62 | Cn1c(=O)c2[nH]c(CC3=CCCCC3)nc2n(C)c1=O | 6.05% (inactive)
63 | [O-]c1c[n+](CCCC[n+]2cc([O-])on2)no1 | -13.3% (inactive)
64 | CCOP(=O)(OCC)/C(C#N)=C/c1ccc2ccccc2c1 | -16.8% (inactive)
65 | C=C(Cl)C(Cl)(CBr)CCC(Cl)C(C)C (stereo not given) | 85.2% (active)
66 | CCCNC(=O)Nc1ccc(OCC)cc1 | -14.8% (inactive)
67 | Nc1nc(-c2ccccc2)[nH]c(=O)n1 | -37% (inactive)
68 | O=[N+]([O-])c1ccc2c(c1)/C(=N/O)CCC2 | 1.05% (inactive)
69 | CNC(=O)OCc1c(COC(=O)NC)c2n(c1C)CCS2(=O)=O | -8.15% (inactive)
70 | Cc1nn(C(=O)c2ccc(Cl)cc2)c2c1C(c1ccccc1O)SC(N)=N2 (stereo not given) | -30.1% (inactive)
71 | CC(C)CCC[C@@H](C)[C@H]1CC[C@H]2[C@@H]3CC=C4C[C@@H]([n+]5ccccc5)CC[C@]4(C)[C@H]3CC[C@]12C | 0.95% (inactive)
72 | Cc1ccc2nc(-c3ccc(CSC(=N)N)cc3)oc(=O)c2c1 | 45.6% (inactive)
73 | CC1=CCC(CC(=O)O)C1(C)C (stereo not given) | -2.85% (inactive)
74 | CCCCc1c2c(nc3c1CCC/C3=C\c1ccccc1)C(=O)CCC2 | 3.2% (inactive)
75 | O=CC1OC(c2ccccc2)OC1C1OC(c2ccccc2)OC1C=O (stereo not given) | 19.2% (inactive)
76 | CCC1(CC)C(=O)OC(=O)C1(CC)CC | 2.8% (inactive)
77 | C=CC(=NC(C)C)N(C)c1ccccc1 | 1.7% (inactive)
78 | ClC1=CC(Cl)=C2N=C(N3CCCC3)N=C3N=C(N4CCCC4)N=C1N32 | -19.7% (inactive)
79 | COC(=O)/C(=N\NC(N)=O)C(C#N)c1ccccc1 (stereo not given) | -5.75% (inactive)
80 | FC(F)/C=C\c1ccccc1 | -10.4% (inactive)
